Assay results as given in PubChem BioAssay (NCI).
The panel holds about 83,000 compounds, 20% with a hit somewhere; the sample as a whole holds those more often.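 Negative percent growth values reflect cell death: -40 means 40% of the cells present at the start died, and -100 means all died.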 The source made the active and inactive calls. The calls were made as follows: active = growth percent below 10; inactive = the rest.

test system: UACC-257 melanoma; experiment: NCI-60 one-dose screen, 48 h (100 = growth as untreated, 0 = no growth, -100 = all killed); conditions: 10 µM unless noted

| Compound | growth |
| --- | --- |
| O=P(O)(O)C(O)(Cc1cccnc1)P(=O)(O)O | 99.4% (inactive) |
| O=C(Nc1cccc(Cl)c1)Nc1ccccc1Cl | 86.8% (inactive) |
| C[N+](C)(C)CCCCCCCCCC[N+](C)(C)C | 107% (inactive) |
| CC(=O)C1CCC2C3CC(C)=C4CC(O)CCC4(C)C3CCC12C (centres undefined) | 117% (inactive) |
| COc1ccc2nc3ccccc3c(NCc3ccc(C)cc3)c2c1 | -7.97% (active) |
| O=C(CCCN1CCC(O)(c2ccc(Br)cc2)CC1)c1ccc(F)cc1 | -21.9% (active) |
| O=C(c1ccc(OCCN2CCCCC2)cc1)c1c(-c2ccc(O)cc2)sc2cc(O)ccc12 | 92.8% (inactive) |
| ClCCn1cnc2c(SCc3ccccc3Cl)ncnc21 | 58.7% (inactive) |
| O=C(N/N=C/c1ccc([N+](=O)[O-])o1)c1ccc(O)cc1 | 17.1% (inactive) |
| Oc1ccc(-c2nnc3c4[nH]ccc4ncn23)cc1 | 117% (inactive) |

test system: M14 melanoma; experiment: as above; conditions: 10 µM unless noted

| Compound | growth |
| --- | --- |
| NNc1ccc(S(N)(=O)=O)cc1 | 101% (inactive) |
| COc1ccc(-c2ccc(-c3ccc(C(=N)N)s3)s2)cc1 | -55.1% (active) |
| O=P(O)(O)C(O)(Cc1cccnc1)P(=O)(O)O | 99.6% (inactive) |
| O=C1OC(/C=C/c2ccccc2)=NC/1=C/c1ccccc1[N+](=O)[O-] | 99.6% (inactive) |
| N/C(=N\O)c1ncc(-c2ccc(C(F)(F)F)cc2)c(NC2CCCCCC2)n1 | -91.9% [100 µM] (active) |
| Cc1cc(Nc2c3ccccc3nc3ccccc23)ccc1NS(C)(=O)=O | 45.1% (inactive) |
| COC(=O)[C@H](Cc1cn(C)cn1)NC(=O)[C@H](CC(C)C)NC(=O)Nc1cc(C(F)(F)F)cc(C(F)(F)F)c1 | -95.2% [100 µM] (active) |
| N=C(N)c1ccc(-c2ccc(-c3cccs3)s2)cc1F | -78.3% (active) |
| CCCCCCCCCCCCCC | 115% (inactive) |
| COc1cc(OC)c(C(=O)/C=C/c2cccc(OC(C)=O)c2)cc1CC=C(C)C | 87.6% (inactive) |
| C[N+](C)(C)CCCCCCCCCC[N+](C)(C)C | 97.1% (inactive) |
| Cc1cc2nc(CN)[nH]c2cc1C | 99.9% (inactive) |
| CC(=O)C1CCC2C3CC(C)=C4CC(O)CCC4(C)C3CCC12C (centres undefined) | 98.1% (inactive) |
| N=C(N)c1ccc(-c2ccc(-c3ccco3)o2)cc1F | -65.9% (active) |
| N#Cc1ccc(-c2ccc(-c3cccs3)o2)cc1F | 87.7% (inactive) |
| O=C(Nc1cccc(-n2ccc3c(NC(=O)c4ccccc4)nccc32)c1)c1ccc(Cl)c(Cl)c1 | -83.4% (active) |
| COc1cc(OC)cc(-c2ccc(-c3ccc(C(=N)N)s3)s2)c1 | -88.2% (active) |
| COc1ccc(-c2cc(-c3cc4ccccc4oc3=O)n(-c3ccccc3)n2)cc1 | 89% (inactive) |
| O=C1c2cccc3cccc(c23)C(=O)N1CCCCCCCCCCN1C(=O)c2cccc3cccc(c23)C1=O | 119% (inactive) |
| O=C(CCCN1CCC(O)(c2ccc(Br)cc2)CC1)c1ccc(F)cc1 | 18.6% (inactive) |
| O=C(N/N=C/c1ccc([N+](=O)[O-])o1)c1ccc(O)cc1 | 4.75% (active) |
| CCS(=O)(=O)Nc1cccc(Nc2c3cccc(C)c3nc3c(C)cccc23)c1OC | 17.2% (inactive) |
| CCN(C(=O)CCl)C(C)(C)C(SSSC(c1ccc(Cl)cc1)C(C)(C)N(CC)C(=O)CCl)c1ccc(Cl)cc1 (centres undefined) | -15.9% (active) |
| CCOC(=O)C(CCCCC(NC(C)=O)(C(=O)OCC)C(=O)OCC)(NC(C)=O)C(=O)OCC | 105% (inactive) |
| ClC1=NC(Cl)C(Cl)=N/C1=N\c1ncn[nH]1 (centres undefined) | 39.2% (inactive) |
| COc1cc2c(cc1OC)-c1cc(OC)c(OC)cc1C(CN(C)C)C2 (centres undefined) | 69.5% [100 µM] (inactive) |
| COc1ccc(/C=N/NC(N)=S)c(OC)n1 | 104% (inactive) |
| CC(C)(C)c1cc(C[P+](c2ccccc2)(c2ccccc2)c2ccccc2)cc(C(C)(C)C)c1O | 11.7% (inactive) |
| FC(F)(F)c1cc(-c2nnc3n2N=C(Cl)CS3)cc(C(F)(F)F)c1 | 84.6% (inactive) |
